Growth data for twelve compounds are collected here from PubChem BioAssay (NCI).

Compounds without any hit were thinned out: in the full panel of roughly 83,000, 20% have a hit.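 Activity criterion: percent growth below 10, measured after cells in 96-well plates were exposed to a single compound concentration for 48 hours.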 Activity calls are given as the source filed them.

The subject of this experiment is IGROV1 ovarian. The experiment can be described thus: NCI-60 one-dose screen, 48 h (100 = growth as untreated, 0 = no growth, -100 = all killed). The following applies: 10 µM unless noted.
Consider `CCC(=O)Nc1ccc(-c2nc(-c3cccc(O)c3)c(-c3ccnc(Br)c3)[nH]2)cc1`, for which the growth is 85.4% (inactive).
Then `COc1cc(C2=NN(C(C)=O)C(c3ccc(N4CCOCC4)cc3)C2)cc(OC)c1OC` (configuration not stated), with 98.5% (inactive); and `CCC(=O)Nc1cc(Nc2cc(NC3CC3)n3ncc(C#N)c3n2)ccc1C`, with 6.78% (active).
`O=C(CSc1ccc(-c2nc3ccccc3[nH]2)cn1)N1CCN(c2ccccc2F)CC1`: the growth is 80.7% (inactive).
As for `NCCN1CCN(c2nc(-c3ccccc3)nc3nc(-c4ccccc4)oc23)CC1`, the figure is -71.6% (active); as for `CCN(CC)Cc1c(-c2cccc(OC(F)(F)F)c2)[nH]c2ccc(N3CCCC3)cc2c1=O`, 79.6% (inactive).
Take `C#C[C@]1(O)CC[C@H]2[C@@H]3CC=C4c5sc(-c6ccc(OC)cc6)nc5CC[C@]4(C)[C@H]3CC[C@@]21C`: the growth is 70.2% (inactive).
Then `C#C[C@]1(O)CC[C@H]2[C@@H]3CC=C4c5sc(Nc6cc(OC)ccc6OC)nc5CC[C@]4(C)[C@H]3CC[C@@]21C`, with 47.9% (inactive); and `O=C(Nc1cccc(-c2nc(-c3ccc(NC(=O)c4cccnc4)cc3Cl)no2)c1)Nc1ccc(NC(=O)C2CC2)c(C(F)(F)F)c1`, with -55.4% (active).
Turning to `O=C(Nc1ccc(-c2nc(-c3cccc(O)c3)c(-c3ccnc(Br)c3)[nH]2)cc1)c1ccccc1`, the growth is 25.6% (inactive).
As for `COc1ccccc1N1CCN(C2=NN=C(c3cccc(Cl)c3)c3ccccc3C2)CC1`, the figure is 21.4% (inactive); as for `O=C(CN1C(=O)CSC1=O)Nc1ccc(C(=O)/C=C/c2cc3ccccc3nc2Cl)cc1`, 66.9% (inactive).
